Reference: PubChem BioAssay (NCATS)
Results filed as inconclusive are left out. Active and inactive are the calls of the source. The call rests on the fitted dose curve; in most records, active means well fitted inhibition curve with a large enough effect; inconclusive means small, poorly fitted or top-dose-only effect; inactive means flat fitted curve, though single readings scatter.

What was measured:
HEK293 = assay: Cytotoxic Profiling of Annotated Libraries Using Quantitative High-Throughput Screening (AID 1296008); details: Five cell lines viability, CellTiter-Glo ATP luminescence, 48-72 h; max response: hits give low values; on max response: on the % scale 0 is the no-effect control and ±100 the full control effect
How it was run: (§1)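 Compounds were pin-transferred onto cells and incubated 48 or 72 hr at 37 degree Celsius, 95% humidity. CellTiter-Glo was added, plates sat 10 min at room temperature, then ATP-coupled luminescence was imaged as the viability read-out.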

HaCat [1] = assay: as above; details: Five cell lines viability, CellTiter-Glo ATP luminescence, 48-72 h; max response: hits give low values
How it was run: as §1

KB-3-1 = assay: as above; details: Five cell lines viability, CellTiter-Glo ATP luminescence, 48-72 h; max response: hits give low values
How it was run: as §1

NIH3T3 = assay: as above; details: Five cell lines viability, CellTiter-Glo ATP luminescence, 48-72 h; max response: hits give low values
How it was run: as §1

HACAT [2] = assay: qHTS assay to identify novel small-molecules to repurpose for Merkel cell carcinoma treatment (AID 1296009); details: MCC and control cell lines, CellTiter-Glo viability, 72 h; series mostly up to 44.8 µM
How it was run: (§2)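 Luminescence from CellTiter-Glo, read 10 min after addition at room temperature, reported viability following a 72 hr, 37 degree celsius treatment with NPC or MIPE compounds in titration; values normalized to plate controls.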

HEK293T = assay: as above; details: MCC and control cell lines, CellTiter-Glo viability, 72 h; at 44.8 µM (top of the series) unless noted
How it was run: as §2
Further: nearly all actives have a fitted effect of over 60% in size.

COc1ccc([C@@]2(O)c3c(ccc(CC=C(C)C)c3O)NC(=O)[C@@H]2OC)cc1
inactive: outcome (HEK293) | outcome (HaCat [1]) | max response (KB-3-1) 8.3% | max response (NIH3T3) 4.4% | Potency (HACAT [2]) | outcome (HEK293T)

O=C(CO)[C@@H](O)[C@H](O[C@@H]1O[C@H](CO)[C@H](O)[C@H](O)[C@H]1O)[C@H](O)CO
inactive: outcome (HEK293) | max response (HaCat [1]) -14% | max response (KB-3-1) 5.5% | outcome (HEK293T)

C[C@@H]1O[C@@H](O[C@@H]2[C@@H](O)[C@@H](O[C@]3(CO)O[C@H](CO)[C@@H](O)[C@@H]3OC(=O)/C=C/c3ccc(O)cc3)O[C@H](CO)[C@H]2OC(=O)/C=C/c2ccc(O)cc2)[C@H](O)[C@H](O)[C@H]1O[C@@H]1O[C@@H](C)[C@H](O[C@@H]2OC[C@](O)(CO)[C@H]2O)[C@@H](O)[C@H]1O
inactive: outcome (HEK293) | outcome (HaCat [1]) | max response (KB-3-1) 3.92% | max response (NIH3T3) -0.786% | outcome (HACAT [2]) inactive [at 9.27 µM] | outcome (HEK293T) inactive [at 9.27 µM]

C=C(C)C1CCC(C)C12CC(O)C1(C)OC1C2OC(=O)C(N)CCC(=O)O (stereo unspecified)
inactive: max response (HEK293) -1.87% | outcome (HaCat [1]) | max response (KB-3-1) 1.24% | max response (NIH3T3) 4.47% | Potency (HACAT [2])

COc1c(/C=C/C(C)(C)O)ccc2c1C(=O)OCc1cc(C)cc(O)c1O2
inactive: max response (HEK293) -114% | outcome (HaCat [1]) | max response (KB-3-1) -23.3% | max response (NIH3T3) 2.57% | Potency (HACAT [2])

CC(=O)O[C@H]1CC[C@@]2(C)C(CC[C@@H](C)[C@]23Cc2c(O)cc4c(c2O3)CN([C@@H](CCC(=O)O)C(=O)O)C4=O)C1(C)C (stereo partly specified)
inactive: max response (HEK293) -7.36% | outcome (HaCat [1]) | outcome (KB-3-1) | max response (NIH3T3) 2.49% | Potency (HACAT [2])
